Measured values from PubChem BioAssay AID1159580 (chemical genetic matrix, 2015).
The whole screen tested about 5,500 compounds, of which about 2,000 (36%) were called active. Inconclusive results (about 18%) are left out. The list shows a part of the results. A number with no mark means an inactive call. Rule as the data show it: active = normalized growth mostly below about 0.91 (no sharp cut-off); inconclusive = no clear call, values can overlap the other calls; inactive = mostly above about 0.92.

Experiment: chemical genetic growth profiling, strain panel (AID 1159580);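 also: tested at 20 µM; growth read once vehicle control cultures reached saturation at 30 °C; 1 = growth at the plate median or of vehicle wells; lower values mean less growth of the strain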
Conditions: S. cerevisiae deletion strains, growth OD

## CC(=O)c1ccc(O)c(CC=C(C)C)c1
Locus YAL021C, strain ccr4, active compounds read low
  normalized growth: 1
Locus YAL026C, strain drs2, active compounds read low
  normalized growth: 0.952
Locus YAL030W, strain snc1, active compounds read low
  normalized growth: 0.972
Locus YBL061C, strain skt5, active compounds read low
  normalized growth: 0.956
Locus YBR009C, strain hhf1, active compounds read low
  normalized growth: 0.933
Locus YBR021W, strain FUR4, active compounds read low
  normalized growth: 0.954
Locus YBR023C, strain chs3, active compounds read low
  normalized growth: 0.964
Locus YBR171W, strain sec66, active compounds read low
  normalized growth: 0.949
Locus YBR229C, strain ROT2, active compounds read low
  normalized growth: 0.983
Locus YBR231C, strain swc5, active compounds read low
  normalized growth: 0.929
Locus YBR279W, strain paf1, active compounds read low
  normalized growth: 0.977
Locus YCL011C, strain gbp2, active compounds read low
  normalized growth: 0.959
Locus YCL016C, strain dcc1, active compounds read low
  normalized growth: 0.999
Locus YCL029C, strain bik1, active compounds read low
  normalized growth: 0.967
Locus YCL061C, strain MRC1, active compounds read low
  normalized growth: 0.965
Locus YCL069W, strain vba3, active compounds read low
  normalized growth: 0.971
Locus YCR088W, strain abp1, active compounds read low
  normalized growth: 0.968
Locus YDL005C, strain med2, active compounds read low
  normalized growth: 0.952
Locus YDL035C, strain GPR1, active compounds read low
  normalized growth: 0.956
Locus YDL040C, strain nat1, active compounds read low
  normalized growth: 0.97
Locus YDL074C, strain BRE1, active compounds read low
  normalized growth: 0.867
Locus YDL101C, strain DUN1, active compounds read low
  normalized growth: 0.963
Locus YDL134C, strain PPH21, active compounds read low
  normalized growth: 0.984
Locus YDL185W, strain tfp1, active compounds read low
  normalized growth: 0.922
Locus YDL192W, strain arf1, active compounds read low
  normalized growth: 0.942
Locus YDR001C, strain nth1, active compounds read low
  normalized growth: 0.966
Locus YDR069C, strain doa4, active compounds read low
  normalized growth: 0.951
Locus YDR101C, strain arx1, active compounds read low
  normalized growth: 0.968
Locus YDR137W, strain rgp1, active compounds read low
  normalized growth: 0.983
Locus YDR159W, strain sac3, active compounds read low
  normalized growth: 0.896
Locus YDR162C, strain NBP2, active compounds read low
  normalized growth: 0.963
Locus YDR195W, strain ref2
  normalized growth: 0.975
Locus YDR297W, strain sur2, active compounds read low
  normalized growth: 0.933
Locus YDR318W, strain mcm21, active compounds read low
  normalized growth: 0.958
Locus YDR334W, strain swr1, active compounds read low
  normalized growth: 0.966
Locus YDR335W, strain msn5, active compounds read low
  normalized growth: 0.994
Locus YDR388W, active compounds read low
  normalized growth: 0.967
Locus YDR392W, strain spt3, active compounds read low
  normalized growth: 0.929
Locus YDR502C, strain sam2, active compounds read low
  normalized growth: 0.938
Locus YEL003W, strain gim4, active compounds read low
  normalized growth: 0.928
Locus YEL037C, strain rad23, active compounds read low
  normalized growth: 0.964
Locus YEL061C, strain CIN8 (second series), active compounds read low
  normalized growth: 0.965
Locus YEL061C, strain CIN8, active compounds read low
  normalized growth: 0.982
Locus YER015W, strain faa2, active compounds read low
  normalized growth: 0.971
Locus YER016W, strain bim1, active compounds read low
  normalized growth: 0.975
Locus YER110C, active compounds read low
  normalized growth: 0.965
Locus YER111C, strain swi4, active compounds read low
  normalized growth: 0.974
Locus YER155C, strain BEM2 (second series), active compounds read low
  normalized growth: 0.958
Locus YER155C, strain BEM2, active compounds read low
  normalized growth: 0.986
Locus YER167W, strain BCK2, active compounds read low
  normalized growth: 0.904
Locus YFR010W, strain ubp6, active compounds read low
  normalized growth: 0.952
Locus YGL078C, strain dbp3, active compounds read low
  normalized growth: 0.961
Locus YGL086W, strain mad1, active compounds read low
  normalized growth: 0.972
Locus YGL167C, strain pmr1, active compounds read low
  normalized growth: 0.962
Locus YGL173C, strain kem1, active compounds read low
  normalized growth: 0.949
Locus YGL227W, strain vid30, active compounds read low
  normalized growth: 0.961
Locus YGL240W, strain doc1, active compounds read low
  normalized growth: 0.894
Locus YGL248W, strain PDE1, active compounds read low
  normalized growth: 0.961
Locus YGL253W, strain hxk2, active compounds read low
  normalized growth: 0.884 (active)
Locus YGR078C, strain PAC10, active compounds read low
  normalized growth: 0.936
Locus YGR135W, strain pre9, active compounds read low
  normalized growth: 0.934
Locus YGR229C, strain SMI1, active compounds read low
  normalized growth: 0.84
Locus YGR252W, strain gcn5, active compounds read low
  normalized growth: 0.749 (active)
Locus YHR013C, strain ard1, active compounds read low
  normalized growth: 0.991
Locus YHR027C, strain rpn1, active compounds read low
  normalized growth: 0.971
Locus YHR030C, strain SLT2, active compounds read low
  normalized growth: 0.976
Locus YHR079C, strain IRE1 (second series), active compounds read low
  normalized growth: 0.959
Locus YHR094C, strain hxt1, active compounds read low
  normalized growth: 0.967
Locus YHR129C, strain ARP1, active compounds read low
  normalized growth: 0.967
Locus YHR142W, strain chs7, active compounds read low
  normalized growth: 0.926
Locus YHR200W, strain rpn10, active compounds read low
  normalized growth: 0.971
Locus YIL066C, strain RNR3, active compounds read low
  normalized growth: 0.945
Locus YIL073C, strain SPO22, active compounds read low
  normalized growth: 0.955
Locus YIR030C, strain dcg1, active compounds read low
  normalized growth: 0.965
Locus YJL092W, strain hpr5, active compounds read low
  normalized growth: 0.97
Locus YJL095W, strain BCK1 (second series), active compounds read low
  normalized growth: 0.964
Locus YJL095W, strain BCK1, active compounds read low
  normalized growth: 0.956
Locus YJL115W, strain asf1, active compounds read low
  normalized growth: 0.975
Locus YJL129C, strain trk1, active compounds read low
  normalized growth: 0.946
Locus YJL134W, strain LCB3, active compounds read low
  normalized growth: 0.974
Locus YJL154C, strain vps35, active compounds read low
  normalized growth: 0.966
Locus YJL164C, strain tpk1, active compounds read low
  normalized growth: 0.973
Locus YJL166W, strain qcr8, active compounds read low
  normalized growth: 0.936
Locus YJL168C, strain set2, active compounds read low
  normalized growth: 0.99
Locus YJL187C, strain SWE1 (second series), active compounds read low
  normalized growth: 0.953
Locus YJL187C, strain SWE1, active compounds read low
  normalized growth: 0.961
Locus YJR043C, strain POL32, active compounds read low
  normalized growth: 0.876
Locus YJR075W, strain HOC1, active compounds read low
  normalized growth: 0.947
Locus YKL009W, strain mrt4, active compounds read low
  normalized growth: 0.939
Locus YKL068W, active compounds read low
  normalized growth: 0.957
Locus YKL085W, strain MDH1 (second series), active compounds read low
  normalized growth: 0.951
Locus YKL085W, strain MDH1, active compounds read low
  normalized growth: 0.951
Locus YKL160W, strain elf1, active compounds read low
  normalized growth: 0.982
Locus YKR001C, strain vps1, active compounds read low
  normalized growth: 0.808 (active)
Locus YKR026C, strain gcn3, active compounds read low
  normalized growth: 0.962
Locus YKR091W, strain srl3, active compounds read low
  normalized growth: 0.969
Locus YLL001W, strain dnm1, active compounds read low
  normalized growth: 0.945
Locus YLL026W, active compounds read low
  normalized growth: 0.973
Locus YLL041C, strain sdh2, active compounds read low
  normalized growth: 0.965
Locus YLR027C, strain aat2, active compounds read low
  normalized growth: 0.951
Locus YLR039C, strain RIC1, active compounds read low
  normalized growth: 0.688
Locus YLR058C, strain SHM2, active compounds read low
  normalized growth: 0.977
Locus YLR102C, strain apc9, active compounds read low
  normalized growth: 0.969
Locus YLR221C, strain rsa3, active compounds read low
  normalized growth: 0.905 (active)
Locus YLR258W, strain gsy2, active compounds read low
  normalized growth: 0.963
Locus YLR262C, strain YPT6 (second series), active compounds read low
  normalized growth: 0.968
Locus YLR262C, strain YPT6, active compounds read low
  normalized growth: 0.801
Locus YLR268W, strain sec22, active compounds read low
  normalized growth: 0.959
Locus YLR320W, strain mms22, active compounds read low
  normalized growth: 0.933
Locus YLR330W, strain CHS5, active compounds read low
  normalized growth: 0.974
Locus YLR342W, strain FKS1 (second series), active compounds read low
  normalized growth: 0.95
Locus YLR342W, strain FKS1, active compounds read low
  normalized growth: 0.963
Locus YLR357W, strain rsc2, active compounds read low
  normalized growth: 0.967
Locus YLR370C, strain arc18, active compounds read low
  normalized growth: 0.965
Locus YLR371W, strain rom2, active compounds read low
  normalized growth: 0.978
Locus YLR384C, strain iki3, active compounds read low
  normalized growth: 0.961
Locus YLR418C, strain cdc73, active compounds read low
  normalized growth: 0.872
Locus YML016C, strain PPZ1, active compounds read low
  normalized growth: 0.982
Locus YML032C, strain rad52, active compounds read low
  normalized growth: 0.967
Locus YML120C, strain ndi1, active compounds read low
  normalized growth: 0.966
Locus YML124C, strain tub3, active compounds read low
  normalized growth: 0.96
Locus YMR058W, strain fet3, active compounds read low
  normalized growth: 0.963
Locus YMR078C, strain ctf18, active compounds read low
  normalized growth: 0.951
Locus YMR125W, strain sto1, active compounds read low
  normalized growth: 1
Locus YMR129W, active compounds read low
  normalized growth: 0.969
Locus YMR205C, strain PFK2, active compounds read low
  normalized growth: 0.981
Locus YMR223W, strain ubp8, active compounds read low
  normalized growth: 0.932
Locus YMR231W, strain pep5, active compounds read low
  normalized growth: 0.972
Locus YMR263W, strain SAP30, active compounds read low
  normalized growth: 0.949
Locus YMR307W, strain GAS1, active compounds read low
  normalized growth: 0.923
Locus YNL067W, strain RPL9B, active compounds read low
  normalized growth: 0.953
Locus YNL071W, strain lat1, active compounds read low
  normalized growth: 0.957
Locus YNL153C, strain GIM3, active compounds read low
  normalized growth: 0.969
Locus YNL209W, strain ssb2, active compounds read low
  normalized growth: 0.997
Locus YNL233W, strain BNI4, active compounds read low
  normalized growth: 0.929
Locus YNL248C, strain rpa49, active compounds read low
  normalized growth: 0.871 (active)
Locus YNL250W, strain rad50, active compounds read low
  normalized growth: 0.967
Locus YNL271C, strain bni1, active compounds read low
  normalized growth: 0.957
Locus YNL298W, strain CLA4, active compounds read low
  normalized growth: 0.977
Locus YNL307C, strain MCK1, active compounds read low
  normalized growth: 0.952
Locus YNL322C, strain KRE1 (second series), active compounds read low
  normalized growth: 0.959
Locus YNR049C, strain mso1, active compounds read low
  normalized growth: 0.968
Locus YNR052C, strain pop2, active compounds read low
  normalized growth: 0.983
Locus YOL006C, strain TOP1, active compounds read low
  normalized growth: 0.587
Locus YOL012C, strain htz1
  normalized growth: 1.06
Locus YOL147C, strain pex11, active compounds read low
  normalized growth: 0.977
Locus YOR001W, strain rrp6, active compounds read low
  normalized growth: 0.922
Locus YOR061W, strain CKA2, active compounds read low
  normalized growth: 0.989
Locus YOR069W, strain VPS5, active compounds read low
  normalized growth: 0.981
Locus YOR070C, strain gyp1, active compounds read low
  normalized growth: 0.979
Locus YOR080W, strain dia2, active compounds read low
  normalized growth: 0.951
Locus YOR083W, strain WHI5, active compounds read low
  normalized growth: 0.979
Locus YOR106W, strain vam3, active compounds read low
  normalized growth: 0.938
Locus YOR136W, strain idh2, active compounds read low
  normalized growth: 0.972
Locus YOR144C, strain elg1, active compounds read low
  normalized growth: 0.979
Locus YOR184W, strain ser1, active compounds read low
  normalized growth: 0.96
Locus YOR265W, strain rbl2, active compounds read low
  normalized growth: 0.964
Locus YOR270C, strain vph1, active compounds read low
  normalized growth: 0.737 (active)
Locus YOR290C, strain snf2, active compounds read low
  normalized growth: 0.976
Locus YOR316C, strain cot1, active compounds read low
  normalized growth: 0.969
Locus YPL051W, strain arl3, active compounds read low
  normalized growth: 0.916
Locus YPL078C, strain atp4, active compounds read low
  normalized growth: 0.959
Locus YPL106C, strain sse1, active compounds read low
  normalized growth: 0.969
Locus YPL240C, strain hsp82, active compounds read low
  normalized growth: 0.979
Locus YPR119W, strain clb2, active compounds read low
  normalized growth: 0.961
Locus YPR141C, strain kar3, active compounds read low
  normalized growth: 0.964
Locus YPR163C, strain tif3, active compounds read low
  normalized growth: 0.948
Locus YPR167C, strain met16, active compounds read low
  normalized growth: 0.969
Strain wtn01, active compounds read low
  normalized growth: 0.957
